Here are results for 40 molecules from PubChem BioAssay (NCATS).

Assay [1] can be described thus: Confirmatory qHTS to identify inhibitors of SARS-CoV-2 cell entry (AID 1645844). Also: nearly all actives have a fitted effect of over 45% in size. Also: potency is read from the fitted curve at half-maximal effect. Summed up: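 Luminescence from a luciferase reporter, read 48 hr after pseudotyped-particle addition, gives entry signal, normalised to spike-bearing PP wells and bald PP lacking fusion protein wells. Cells are Expi293F stably expressing human ACE2, compound-pretreated 1 hr.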
Background: Quantitative high-throughput screening tests each substance at several concentrations.

Assay [2] can be described thus: Cytotoxicity counterscreen for inhibitors of SARS-CoV-2 cell entry (AID 1645845). Also: nearly all actives have a fitted effect of over 50% in size. Summed up:
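48 h compound treatment (after 1 h preincubation), HEK293-ACE2 cells, 37 C/5% CO2; ATP luminescence endpoint; normalized to cell wells and media blanks.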
In general terms: Counterscreens check selectivity or assay interference.

A short description of assay [3]: VSVG counterscreen qHTS to identify inhibitors of SARS-CoV-2 cell entry (AID 1645847). Also: nearly all actives have a fitted effect of over 65% in size. Also: potency is read from the fitted curve at half-maximal effect. As to activity change, negative = inhibition: % is scaled to controls: 0 for no effect and ±100 for the full control effect. Summed up:
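Counterscreen using VSV-G (not spike) pseudotyped MLV particles on ACE2-expressing Expi293F cells after 1 h compound preincubation; infection ran 48 h at 37 °C. Data normalized to VSV-G PP and bald-PP wells.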

The target in assay [4] is Cytochrome P450 2D6 (Homo sapiens) (UniProt P10635). Briefly: Cytochrome P450 family 2 subfamily D member 6 (CYP2D6) small molecule antagonists: luciferase biochemical (cell-free) qHTS assay (AID 1645840; active = well fitted curve in the direction sought with a large enough effect in the repeat runs; an effect the other way counts as inactive or inconclusive; also: nearly all actives have a fitted effect of over 55% in size; also: potency is read from the fitted curve at half-maximal effect; as to activity change, negative = inhibition: % is scaled to controls: 0 for no effect and ±100 for the full control effect). Summed up: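 P450-Glo luminescent screen: recombinant CYP2D6 enzyme–proluciferin substrate mix preincubated with compound 10 min at room temperature, then NADPH regeneration added for 1 h at room temperature. Detection reagent added for 20 min; luciferin light read as relative luminescence units.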
Chain of Cytochrome P450 2D6 (Homo sapiens) (P10635 whole entry, looked up): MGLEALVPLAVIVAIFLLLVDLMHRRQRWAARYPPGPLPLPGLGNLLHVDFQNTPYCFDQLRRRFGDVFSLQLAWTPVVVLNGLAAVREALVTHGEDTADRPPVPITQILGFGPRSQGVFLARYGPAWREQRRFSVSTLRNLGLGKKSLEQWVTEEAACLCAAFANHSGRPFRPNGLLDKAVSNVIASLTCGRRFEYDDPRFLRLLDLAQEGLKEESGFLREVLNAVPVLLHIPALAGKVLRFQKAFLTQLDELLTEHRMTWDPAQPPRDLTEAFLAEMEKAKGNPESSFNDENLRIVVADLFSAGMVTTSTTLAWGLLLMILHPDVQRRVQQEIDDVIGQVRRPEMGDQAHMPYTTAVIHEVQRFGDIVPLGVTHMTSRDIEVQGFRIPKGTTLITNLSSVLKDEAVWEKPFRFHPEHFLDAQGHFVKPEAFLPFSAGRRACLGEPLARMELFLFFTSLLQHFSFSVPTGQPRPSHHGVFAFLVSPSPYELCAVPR

Assay [5] has as its target Cytochrome P450 2C9 (Homo sapiens) (UniProt P11712). Kind of assay: Cytochrome P450 family 2 subfamily C member 9 (CYP2C9) small molecule antagonists: luciferase biochemical (cell-free) qHTS assay (AID 1645842; active = well fitted curve in the direction sought with a large enough effect in the repeat runs; an effect the other way counts as inactive or inconclusive; also: nearly all actives have a fitted effect of over 55% in size; also: potency is read from the fitted curve at half-maximal effect; as to activity change, negative = inhibition: % is scaled to controls: 0 for no effect and ±100 for the full control effect). The procedure, abridged:
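Luminescence, after 20 min with luciferin detection reagent, reflected CYP2C9 turnover during a 1 h NADPH-driven reaction at 37C. Enzyme-substrate mix contained 0.4% bovine serum albumin and was preincubated with compound 10 min at room temperature.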

Assay [6] can be described thus: Primary qHTS for inhibitors of nuclear receptor binding SET domain protein 2 (NSD2) in an isogenic RCH-ACV NSD2 p.E1099K mutant (9B) (AID 1645876; active = well fitted curve in the direction sought with a large enough effect; an effect the other way counts as inactive or inconclusive; also: potency is read from the fitted curve at half-maximal effect; nearly all actives have a fitted effect of over 70% in size).
Assay [7] in a line: Primary qHTS for inhibitors of nuclear receptor binding SET domain protein 2 (NSD2) in an RCH-ACV wild type WT cells (2C) (AID 1645877; active = well fitted curve in the direction sought with a large enough effect; an effect the other way counts as inactive or inconclusive; also: potency is read from the fitted curve at half-maximal effect; nearly all actives have a fitted effect of over 70% in size).
Assay [8] in a line: Primary qHTS to identify inhibitors of SARS-CoV-2 cell entry (AID 1645846). Also: nearly all actives have a fitted effect of over 45% in size. Also: potency is read from the fitted curve at half-maximal effect. Conditions: activity change, negative = inhibition: at 57.1 µM (top of the series) unless noted. Summed up:
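Data are normalized to wells receiving SARS-CoV-2-S pseudoparticles and those given bald particles. Entry signal was luciferase luminescence in stable hACE2 Expi293F cells, 48 hr post-infection, after 1 hr compound pretreatment.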

Molecules are shown by their SMILES. Values joined by “and” are separate entries in the source; they are usually repeats but may differ in a detail not shown here. Equal values may be shown once. Inconclusive results are not listed. Active and inactive are the calls of the source. Unless noted, calls follow the shape of the full dose curve.

Chain of Cytochrome P450 2C9 (Homo sapiens) (P11712 whole entry, looked up): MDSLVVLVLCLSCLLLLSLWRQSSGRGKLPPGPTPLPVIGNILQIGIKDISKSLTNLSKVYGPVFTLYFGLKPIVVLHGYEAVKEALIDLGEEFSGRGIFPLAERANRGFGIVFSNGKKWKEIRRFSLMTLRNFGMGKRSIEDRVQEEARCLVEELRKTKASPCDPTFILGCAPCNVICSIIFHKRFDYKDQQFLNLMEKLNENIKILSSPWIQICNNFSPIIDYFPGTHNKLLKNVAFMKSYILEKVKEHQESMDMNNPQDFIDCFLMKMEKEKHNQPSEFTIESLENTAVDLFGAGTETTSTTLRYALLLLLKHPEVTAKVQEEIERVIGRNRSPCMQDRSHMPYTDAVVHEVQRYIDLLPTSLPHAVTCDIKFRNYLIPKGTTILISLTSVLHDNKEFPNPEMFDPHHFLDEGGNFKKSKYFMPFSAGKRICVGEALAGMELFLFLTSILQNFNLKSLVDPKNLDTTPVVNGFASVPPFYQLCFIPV

For `Nc1nc2[nH]cc(CCc3ccc(C(=O)N[C@@H](CCC(=O)O)C(=O)O)cc3)c2c(=O)[nH]1`, the Potency in assay [1] is 1.92 µM (active); in assay [3], 1.71 µM (active). Further, the Potency entry in assay [2] was “inactive”.
For the molecule `Cc1nc2ccc(CN(C)c3ccc(C(=O)N[C@@H](CCC(=O)O)C(=O)O)s3)cc2c(=O)[nH]1`, the Potency in assay [1] was 0.0271 µM (active); in assay [3], 0.304 µM (active).
Take `CCOP(=S)(OCC)Oc1ccc2c(C)c(Cl)c(=O)oc2c1`: the Potency is 15.5 µM (active) in assay [4], 6.92 µM (active) in assay [5], 7.5 µM (active) in assay [6] and 6.68 µM (active) in assay [7]. In addition, the Potency entry in assay [2] was “inactive”.
Turning to `CCN(CC)C(C)CN1c2ccccc2Sc2ccccc21` (stereo unspecified), the results for the Potency in assay [1] and in assay [3] were 0.0383 µM (active) and 0.341 µM (active), respectively. Moreover, in assay [2], the Potency result is “inactive”.
For the molecule `NC(=O)NC(=O)Cc1ccccc1`, in assay [2], the Potency entry was “inactive”.
For `Cc1c(C)c2c(c(C)c1O)CCC(C)(COc1ccc(CC3SC(=O)NC3=O)cc1)O2` (stereo unspecified), the Potency in assay [1] is 34.1 µM (active); in assay [3] it was 24.1 µM (active). Further, in assay [2], the Potency result is “inactive”.
Take `Cc1ccc(Nc2nccc(N(C)c3ccc4c(C)n(C)nc4c3)n2)cc1S(N)(=O)=O`: the figures for the Potency in assay [1] and in assay [3] were 21.5 µM (active) and 12.1 µM (active), respectively.
For the molecule `CN1[C@@H]2CC[C@H]1CC(OC(c1ccccc1)c1ccccc1)C2` (stereo partly specified), in assay [1], the Potency was 6.81 µM (active). The Potency result in assay [2] was “inactive”.
Take `NC(=O)c1cc[n+](CC2=C(C(=O)[O-])N3C(=O)[C@@H](NC(=O)Cc4cccs4)[C@H]3SC2)cc1`: in assay [2], the Potency entry is “inactive”.
Consider `CCOC(=O)c1ccccc1O`, for which, in assay [2], the Potency result was “inactive”.
Same read-out and setting: the entry for `CC(C)(C)NCC(O)COc1cccc2c1C[C@H](O)[C@H](O)C2` (stereo partly specified) is “inactive”.
For `Cc1cc2c(cc1CC(=O)c1sccc1S(=O)(=O)Nc1onc(C)c1Cl)OCO2`, the Potency entry in assay [1], in assay [2], in assay [8] and in assay [3] was “inactive” each time. In addition, the activity change, negative = inhibition in assay [8] was -56.4%.
Turning to `Nc1ccc(S(N)(=O)=O)cc1`, the Potency result in assay [2] is “inactive”.
`COc1cnc(NS(=O)(=O)c2ccc(N)cc2)nc1`: the Potency entry in assay [2] was “inactive”.
With `CCC[C@@]1(CCc2ccccc2)CC(O)=C([C@H](CC)c2cccc(NS(=O)(=O)c3ccc(C(F)(F)F)cn3)c2)C(=O)O1`, the Potency entry in assay [2] is “inactive”.
Consider `COc1ccc(C(=O)c2ccccc2O)c(O)c1`, for which the Potency entry in assay [2] was “inactive”.
`CCCCCCNC(=O)n1cc(F)c(=O)[nH]c1=O`: the values for the Potency in assay [1] and in assay [3] were 8.57 µM (active) and 5.41 µM (active), respectively. In addition, in assay [2], the Potency entry is “inactive”.
As to `CC(CSC(=O)c1ccccc1)C(=O)N1C[C@@H](Sc2ccccc2)C[C@H]1C(=O)O` (stereo partly specified), in assay [2], the Potency entry was “inactive”.
`CNCCC=C1c2ccccc2CCc2ccccc21`: the Potency in assay [1] was 21.5 µM (active). Further, in assay [2], the Potency entry is “inactive”.
For `C[n+]1c2cc(N)ccc2cc2ccc(N)cc21` (tested in a mixture with another compound), the Potency in assay [1] is 6.07 µM (active); in assay [8], 7.94 µM (active); in assay [3], 4.29 µM (active).
Turning to `Nc1ncnc2c1ncn2[C@@H]1O[C@H](CO)[C@@H](O)[C@H]1O`, the Potency result in assay [2] was “inactive”.
As to `Cc1cccc(C)c1OCC(=O)N[C@@H](Cc1ccccc1)[C@@H](O)C[C@H](Cc1ccccc1)NC(=O)[C@H](C(C)C)N1CCCNC1=O`, in assay [2], the Potency entry is “inactive”.
In the case of `COc1cccc2c1C(=O)c1c(O)c3c(c(O)c1C2=O)C[C@@](O)(C(=O)CO)C[C@@H]3O[C@H]1C[C@H](N)[C@@H](O)[C@H](C)O1`, the Potency in assay [1] and in assay [3] was 0.0961 µM (active) in each case. Further, the Potency entry in assay [2] is “inactive”. Also, the activity change, negative = inhibition in assay [8] was -93.2% and -92.9%.
Take `CC(C)Cc1ccc(C(C)C(=O)O)cc1` (stereo unspecified): the Potency entry in assay [2] is “inactive”.
On the same count and under the same terms, to `COc1cc(C(=O)NC2CCCNC2)cc(OC)c1OC` (stereo unspecified) belongs “inactive”.
Take `O=c1[nH]c(=O)n([C@H]2C[C@H](O)[C@@H](CO)O2)cc1Br`: the Potency result in assay [2] is “inactive”.
As for `COC(=O)C1=C(C)NC(C)=C(C(=O)OCC(C)=O)C1c1ccccc1[N+](=O)[O-]` (stereo unspecified), the Potency was 34.1 µM (active) in assay [1] and 8.57 µM (active) in assay [3]. Besides, the Potency entry in assay [2] is “inactive”.
For `CC(C)=CCC/C(C)=C/CC/C(C)=C/CCC(=O)OC/C=C(\C)CCC=C(C)C`, the Potency was 9.61 µM (active) in assay [1] and 1.08 µM (active) in assay [3]. In addition, the Potency result in assay [2] is “inactive”.
As for `CC(C)(O/N=C(\C(=O)N[C@@H]1C(=O)N2C(C(=O)[O-])=C(C[n+]3ccccc3)CS[C@H]12)c1csc(N)n1)C(=O)O`, in assay [2], the Potency entry was “inactive”.
For `Nc1ccn([C@@H]2O[C@H](CO)[C@@H](O)C2O)c(=O)n1` (stereo partly specified), the Potency is 4.29 µM (active) in assay [1] and 4.82 µM (active) in assay [3]. Also, in assay [2], the Potency entry is “inactive”.
Regarding `Nc1ccc(S(=O)(=O)Nc2ccccn2)cc1`, the Potency result in assay [2] was “inactive”.
Take `Oc1ccc(Cl)c2cccnc12`: the Potency is 2.71 µM (active) in assay [1] and 3.04 µM (active) in assay [3].
On to `O=C1CN(/N=C/c2ccc([N+](=O)[O-])o2)C(=O)N1`, for which the values for the Potency in assay [1] and in assay [3] were 21.5 µM (active) and 1.92 µM (active), respectively.
For `O=C1[C@@H]2[C@H]3CC[C@H](C3)[C@@H]2C(=O)N1CCCCN1CCN(c2ncccn2)CC1`, the Potency result in assay [2] was “inactive”.
For `Cc1ccc(C(=O)C(=O)O)cc1C`, the Potency result in assay [2] was “inactive”.
Take `Cc1cc(NS(=O)(=O)c2ccc(N)cc2)nc(C)n1`: the Potency entry in assay [1], in assay [2] and in assay [3] was “inactive” throughout. Further, the activity change, negative = inhibition in assay [8] is -52.4%.
`CCCCCCCCCCCCCCCCCC(=O)O`: the Potency result in assay [4], in assay [5] and in assay [2] was “inactive” in each case. Besides, the activity change, negative = inhibition in assay [8] is -6.11%.
With `O=c1[nH]c(=O)n([C@H]2C[C@H](O)[C@@H](CO)O2)cc1F`, the Potency entry in assay [2] is “inactive”.
As for `CCOc1ccc2nc3cc(N)ccc3c(N)c2c1`, the Potency in assay [1] was 24.1 µM (active); in assay [3], 21.5 µM (active).
As to `O=c1cc(O)c(Cl)c[nH]1`, the Potency entry in assay [2] and in assay [8] was “inactive” throughout.
